# Screening results (PubChem BioAssay)
# KCNH2 3.1 inh = inhibitors of human KCNH2 3.1 potassium channel isoform | actives 0.95% (n = 340,000) | U2OS KCNH2 3.1, thallium flux FluxOr; active compounds read low | AID 720553 | activity change, % (tested at about 1.8 µM);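 active = maximum activity change below -70%; inconclusive = maximum activity change from -70% to -50%; inactive = maximum activity change above -50%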;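 note: thallium influx rate constant from kinetic fluorescence after stimulation buffer; % is set by controls: 0 for no effect and ±100 for the full control effect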
#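 Thallium flux via FluxOr fluorescence (Red40 quencher, 45 min loading) in U2OS cells virally expressing the KCNH2 3.1 isoform (1.77 x 10^8 /mL virus, overnight at 37 C). Rate constants from 2-min kinetic reads post-stimulation, normalised to positive and negative controls.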
# 12-LOX inh = ALOX12 (human) lipoxygenase inhibition; purified 12hLO, xylenol orange hydroperoxide absorbance; Potency, µM (series often up to 108 µM), for inactives: at the highest dose activity change, negative = inhibition, hits mostly inhibitors; actives 1.1% (n = 580,000); active = well fitted inhibition curve with a large enough effect; inconclusive = small, poorly fitted or top-dose-only effect, or another doubt; inactive = no such curve, though single readings can be large or run the other way; note: potency is the fitted concentration of half-maximal effect; % is set by controls: 0 for no effect and ±100 for the full control effect
# Target sequence (P18054 whole entry, looked up): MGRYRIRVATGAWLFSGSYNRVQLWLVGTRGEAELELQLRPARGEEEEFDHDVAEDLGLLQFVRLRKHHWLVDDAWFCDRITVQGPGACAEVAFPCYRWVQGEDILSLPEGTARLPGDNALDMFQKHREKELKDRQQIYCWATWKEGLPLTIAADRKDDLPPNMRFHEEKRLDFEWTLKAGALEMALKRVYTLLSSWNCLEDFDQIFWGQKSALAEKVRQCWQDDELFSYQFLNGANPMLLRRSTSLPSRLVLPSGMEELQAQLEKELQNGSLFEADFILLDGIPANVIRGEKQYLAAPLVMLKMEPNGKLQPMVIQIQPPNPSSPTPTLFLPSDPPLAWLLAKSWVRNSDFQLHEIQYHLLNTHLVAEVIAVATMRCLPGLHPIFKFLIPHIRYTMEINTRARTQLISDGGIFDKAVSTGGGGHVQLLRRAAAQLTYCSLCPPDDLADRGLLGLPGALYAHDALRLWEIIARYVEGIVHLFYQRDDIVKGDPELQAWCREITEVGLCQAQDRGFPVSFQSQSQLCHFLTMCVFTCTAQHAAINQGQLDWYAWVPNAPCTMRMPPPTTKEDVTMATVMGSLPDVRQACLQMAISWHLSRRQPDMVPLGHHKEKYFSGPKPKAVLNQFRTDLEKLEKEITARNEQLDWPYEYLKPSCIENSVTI
#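 Purified human 12hLO (150 nM final) in 25 mM Hepes, 0.01% Triton X-100, pH 7.0 was preincubated 15 min at room temperature with compound. Then 40 uM arachidonic acid was added, 30 min. Hydroperoxide was read by Fe-XO absorbance ratio 573/405 nm.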
# Chronic BCR inh = chronic active BCR signaling inhibition; ABC-DLBCL IkBa-CBG/CBR reporter, luminescence ratio, 4 h; Potency, µM (doses to about 46.1 µM), for inactives: top-dose activity change, negative = inhibition, hits mostly inhibitors; actives 0.05% (n = 340,000); AID 493014; active = well fitted inhibition curve with a large enough effect in the signal ratio, with a control signal flat, not every such curve was filed as active; inconclusive = small, poorly fitted or top-dose-only effect, or effect the other way, or a change in a side signal; the % refers to the signal ratio;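 note: potency is the fitted concentration of half-maximal effect; plate controls were basal doxycycline-induced cells for no effect and cells given 10 µM MG132 for full effect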
#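 TMD8 human ABC-DLBCL cells with doxycycline-inducible IκBα–green luciferase fusion and unfused red luciferase, in 0.5% FBS medium; compounds up to 46 uM, 4 h at 37C. Green/red luminescence ratio, filter-overlap corrected, fitted to concentration-response curves.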
# ClpP mod = qHTS Assay for Activators of ClpP; ATP-dependent Clp protease proteolytic subunit (Bacillus subtilis (strain 168)), P80244; purified B. subtilis ClpP, FRET peptide cleavage, 20 min; Potency, µM (doses to about 57.5 µM), for the others: top-dose activity change, negative = active; actives 1.9% (n = 340,000); active = well fitted falling curve with a large enough effect; inconclusive = small, poorly fitted or top-dose-only effect; inactive = no such curve, though single readings can be large or run the other way; note: potency is the fitted concentration of half-maximal effect; the source files actives as falling curves though it sought activators and does not explain the sign; nearly all actives have a fitted effect of over 65% in size
#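 Buffer: 100 mM Tris/HCl pH8, 100 mM KCl, 0.05% low protease BSA, 2.5% glycerol, 0.01% Tween-20. ClpP 10 microg/mL final; 20 min RT; delta FRET normalized to ADEP and DMSO controls.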
# LDHA block = inhibitors of human lactate dehydrogenase A. P00338. purified LDHA, NADH/diaphorase-resazurin fluorescence; active compounds read low. activity change, % (values are at about 110 or 230 µM). actives 0.15% (n = 480,000); in the data active = activity change below about -30%; inconclusive = mostly about -25% to -30%;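 note: plate controls were DMSO wells for no effect and wells without enzyme for full effect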
#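 Resorufin fluorescence (ex540/em590), read at 0 and 20 min after diaphorase/resazurin addition, reports the NADH left after a 5 min room-temperature reaction of 2 nM human LDH5 with 0.06 mM NADH and 0.2 mM pyruvate.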
# hERG WT inh = KCNH2 (human, wildtype) channel inhibition | actives 0.37% (n = 340,000) | activity change, % at 1.84 µM | Q12809 | U2OS, BacMam KCNH2, thallium flux FluxOr; active compounds read low;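 active = maximum activity change below -70%; inconclusive = maximum activity change between -70% and -50%; inactive = maximum activity change above -50%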; note: % is set by controls: 0 for no effect and ±100 for the full control effect
#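 U2OS cells transduced with wild-type KCNH2 virus are loaded with FluxOr dye for 45 min, and thallium flux is measured in kinetic reads before and after stimulation buffer. Rate constants are normalized to DMSO controls.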
# Starred values were filed as active, the others as inactive; ? = inconclusive; nt = not tested or not shown; [ ] = dose if it differs, or a comment. This is a sample that favours compounds with a hit; in the whole collection about 3% have one here.
SMILES,KCNH2 3.1 inh,12-LOX inh,Chronic BCR inh,ClpP mod,LDHA block,hERG WT inh
Cc1nc(-c2ccc(F)cc2)n(CC(=O)Nc2ccc(C(C)C)cc2)c(=O)c1CCO,nt,7%,nt,nt,nt,nt
Oc1ccccc1CN1CCC(C(O)(c2ccccc2)c2ccccc2)CC1,-86*,-27%,0%,0%,-17,3
Cn1c(-c2ccccc2)c(C(=O)C(=O)NC(C)(C)C)c2ccccc21,nt,?,nt,nt,-3,nt
COC(=O)c1sc2ccccc2c1C(=O)OC,-2,4%,-14%,-3%,-3,24
COc1cc2c(N3CCOCC3)cc(O)c(CC(=O)Nc3ccccc3)c2cc1OC,-9,?,?,28µM*,1,-3
O=C(O)CCc1nn2c3ccccc3n(CCN3CCCCC3)c2nc1=O,24,-15%,13%,28µM*,-9,-4
CN(CC(=O)NC1(C#N)CCCCC1)c1cccc(C#N)c1,nt,-3%,nt,nt,0,nt
CCOC(=O)NC(=O)/C(C#N)=C\NNc1ncc(C(F)(F)F)cc1Cl,10,4%,6%,nt,-13,-71*
CC(C)c1nc(C(N)=O)c2[nH]c(=O)n(-c3ccc(F)cc3)c2n1,2,3%,3%,5%,0,-16
CCCCC(=O)Nc1cccc(-c2nc3ncccc3o2)c1,1,-9%,0%,16µM*,-3,9
Cc1csc(SCC(=O)c2c(N)n(CC(C)C)c(=O)n(C)c2=O)n1,-9,-12%,14%,1%,-4,-325*
O=C1NC2(CCN(Cc3ccsc3)CC2)COc2ccccc21,nt,45µM*,nt,nt,nt,nt
O=C(O)/C=C/c1ccc(Br)o1,nt,?,nt,nt,1,nt
CN(Cc1cccc(Cl)c1Cl)C(C(=O)NC1CC1)c1ccc(F)cc1 (centres undefined),nt,?,nt,nt,10,nt
CN(C)CCn1cnc2c1c(=O)[nH]c(=O)n2Cc1ccccc1,4,-8%,-2%,0%,0,-252*
Cc1nc(SCC(=O)N2CCCC2=O)c2c(C)c(C)sc2n1,10,-12%,nt,-3%,-15,-90*
Cc1cc2nc(/C(C#N)=C/c3ccc4c(c3)OCO4)[nH]c2cc1C,nt,?,nt,nt,13,nt
COc1ccc2[nH]cc(CCNC(=O)c3ccc4c(c3)C(O)CCCCCN4C)c2c1 (centres undefined),nt,-7%,nt,nt,nt,nt
COc1ccc(N2CCN(C(=O)c3ccccc3NS(=O)(=O)c3ccccc3)CC2)cc1,9,?,1%,28µM*,-2,7
COC(=O)CCNC(=O)C(c1ccccc1)c1ccccc1,nt,-16%,nt,nt,4,nt
O=C(O)c1cc2ccccc2c(Cc2c(O)c(C(=O)O)cc3ccccc23)c1O,nt,13µM*,nt,1%,14,nt
O=C(c1ccc(=O)oc1)N1CCN(c2ccc(F)cc2)CC1,-3,-10%,1%,32µM*,-3,-3
COc1ccc(N2CCN(c3cc(C)c4cccc(C)c4n3)CC2)cc1,-1,-2%,1%,-2%,-8,-9
COc1ccc(CNC(=O)Cc2c(C)c3c(OC(C)=O)cc(OC(C)=O)cc3oc2=O)cc1OC,nt,-8%,nt,nt,11,nt
Cn1c(=O)c2c(nc(Cl)n2Cc2ccccc2C#N)n(C)c1=O,nt,4%,nt,nt,3,nt
SMILES,KCNH2 3.1 inh,12-LOX inh,Chronic BCR inh,ClpP mod,LDHA block,hERG WT inh
CCOc1cccc(-c2cc(C(=O)O)c3ccc(C)c(C)c3n2)c1,nt,40µM*,nt,nt,3,nt
CC(C)CC(=O)Nc1c2c(nn1-c1ccc(F)cc1)CS(=O)C2 (centres undefined),-1,-17%,4%,1%,0,?
Clc1cccc(CN2CC[C@H](c3nc4ccccc4s3)C2)c1,nt,-9%[176 µM],nt,nt,nt,nt
CN1CCN(C(=O)C2CCC(=O)N(Cc3cccc(C(F)(F)F)c3)C2)CC1=O (centres undefined),nt,8%,nt,nt,nt,nt
S=C1NC[C@H](c2ccccc2)N1CCCCC1CCCCC1,21,35µM*,0%,0%,-2,-2
Cc1cc(OC(=O)c2ccco2)c(Sc2ccccc2[N+](=O)[O-])c(=O)o1,2,nt,4%,nt,-106*,-2
Cc1cccc(C(=O)NCc2cn3cccc(C)c3n2)c1,nt,-18%,nt,-6%,0,nt
CC(C)C(NC(=O)N(C)Cc1ccc(C(F)(F)F)cc1)c1ccc2c(c1)OCCCO2 (centres undefined),nt,-2%,nt,nt,-2,nt
CCC(=O)Nc1nnc(-c2ccc(OC)cc2)o1,14,43%,?,-3%,-1,-13
CCOC(=O)CN1C(=O)S/C(=C/c2ccc(N3CCCCC3)o2)C1=O,-11,7.9µM*,-4%,1%,1,-2
Cc1ccc(CNC(=S)Nc2ccccc2Cl)cc1,nt,45µM*,nt,nt,12,nt
CN(C)c1ccc(-n2cc3c(=O)n(C)c(=O)n(C)c3c2)cc1,-2,0%,0%,-16%,1,-20
O=C(/C=C/c1ccccc1)c1ccccc1,-23,3%,?,0%,-1,0
Cc1ccc(C(=O)N/C(=C\c2cccs2)C(=O)NCCCn2ccnc2)cc1,-99*,19%,-1%,2%,-5,-181*
COc1ccc(/C=C(/C#N)C(=O)c2c(Cl)cccc2Cl)cc1,nt,6.3µM*,nt,nt,7,nt
CC1(C)Cc2c(C#N)c(NCCN3CCOCC3)nc(-c3ccco3)c2CO1,22,0%,?,32µM*,2,-3
N#Cc1cc([N+](=O)[O-])ccc1N1CCN(c2ccccc2O)CC1,2,-13%,0%,1%,11,0
Clc1ccc(Oc2ncnc3oc(-c4ccccc4)cc23)cc1,-1,17%,-1%,-18%,-5,-5
O=S(=O)(c1ccccc1)c1cnn2c(C(F)(F)F)cc(-c3ccccc3)nc12,-2,0%,-1%,?,4,-5
COc1cc(OC)c(-c2nn3c(-c4ccco4)nnc3s2)cc1OC,12,-19%,?,28µM*,0,3
Cc1ccsc1C(=O)N1CCC2(CC1)NC(=O)N(c1cccc(Cl)c1)N2,nt,1.3µM*,nt,nt,nt,nt
CCOc1ccccc1CN1CCC2(CCN(C(=O)COC)CC2)Oc2ccccc21,nt,-2%,nt,nt,nt,nt
CCOC(=O)c1cc(-c2ccccc2)sc1NC(=O)c1ccc(OC)c(OC)c1,3,11µM*,-5%,-2%,-5,4
O=C(C1=Cc2cc(Cl)ccc2OC1)N1CCN(S(=O)(=O)c2cc(F)ccc2F)CC1,nt,40µM*,nt,nt,6,nt
